# From PubChem BioAssay
# ALOX15B inhib = blocks human 15-lipoxygenase 2 activity | Potency, µM (doses to about 57.1 µM), without a hit: top-dose activity change, negative = inhibition, hits mostly inhibitors | 110,000 tested, 0.56% active | purified 15hLO-2, xylenol orange hydroperoxide absorbance | AID 881; note: potency is the fitted concentration of half-maximal effect; nearly all actives have a fitted effect of over 60% in size
# Target sequence (O15296 whole entry, looked up): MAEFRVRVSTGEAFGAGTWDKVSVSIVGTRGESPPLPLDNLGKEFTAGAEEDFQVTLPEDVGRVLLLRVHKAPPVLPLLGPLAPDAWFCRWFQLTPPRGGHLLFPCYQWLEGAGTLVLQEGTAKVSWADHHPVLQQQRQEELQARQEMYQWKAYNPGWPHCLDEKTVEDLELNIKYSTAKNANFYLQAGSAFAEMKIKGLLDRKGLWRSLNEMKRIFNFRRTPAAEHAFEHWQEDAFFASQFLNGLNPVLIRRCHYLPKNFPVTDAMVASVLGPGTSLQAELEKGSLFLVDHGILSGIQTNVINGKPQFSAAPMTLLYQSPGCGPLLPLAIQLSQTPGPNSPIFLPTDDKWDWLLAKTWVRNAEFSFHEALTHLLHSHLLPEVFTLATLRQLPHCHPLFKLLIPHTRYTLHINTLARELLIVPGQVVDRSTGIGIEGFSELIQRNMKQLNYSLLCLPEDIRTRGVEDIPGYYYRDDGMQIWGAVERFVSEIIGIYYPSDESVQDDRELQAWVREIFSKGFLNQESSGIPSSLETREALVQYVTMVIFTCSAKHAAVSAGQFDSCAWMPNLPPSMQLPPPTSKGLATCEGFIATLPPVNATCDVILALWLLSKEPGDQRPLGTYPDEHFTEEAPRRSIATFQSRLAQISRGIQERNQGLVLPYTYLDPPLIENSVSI
#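 Purified human 15hLO-2 (50 nM) preincubated 15 min with compound, then 45 uM arachidonic acid for 90 min at RT in 25 mM Hepes pH 7.5, 0.01% Triton X-100. Hydroperoxide detected by Fe-xylenol orange; 573/405 nm absorbance ratio.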
# IMPase Li inh = IMPase inhibition in cells with lithium potentiation; CHO-M1 cells, IP1 TR-FRET (IP-One), carbachol + lithium; Potency, µM (highest dose often 59.4 µM), inactives show top-dose activity, negative = IMPase inhibition, usual class: inhibitors; 210,000 tested, 0.35% active; AID 1457;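 note: IP1 builds up when IMPase is blocked and the TR-FRET signal falls; potency is the fitted concentration of half-maximal effect; plate controls were basal vehicle for no effect and high inhibitor control for full effect; nearly all actives have a fitted effect of over 50% in size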
#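 Concentration–response in CHO-M1 cells, lithium-potentiated; 30 min at 37C. IP1 detected by competitive TR-FRET after 10 min lysis at RT. Hill-fitted AC50.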
# IMPase inh = membrane-permeable compound that blocks inositol monophosphatase; P97697; CHO-M1 cells, IP1 accumulation, HTRF TR-FRET ratio; inhibition (IP1 accumulation), % at 46.1 µM; 120,000 tested, under 10 active; active = well fitted curve in the direction sought with a large enough effect in the signal ratio, not every such curve was filed as active; inconclusive = small, poorly fitted or top-dose-only effect, or a change in a side signal; inactive = no such curve, though single readings can be large or run the other way; the % refers to the signal ratio;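 note: cells stimulated with carbachol in lithium chloride buffer; plate controls were DMSO basal wells for no effect and reference inhibitor wells for full effect; higher means more IMPase inhibition seen as more IP1 and lower FRET ratio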
#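 CHO-M1 cells (CHO stably expressing M1 receptor), compound up to 46 uM final, stimulated with carbachol (50 uM as added) in buffer with 50mM LiCl, pH 7.4, 30 min at 37C. Cytosolic IP1 read by TR-FRET; AC50 from Hill fits.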
# 12-hLO inh = 12-hLO (ALOX12) enzyme inhibition | P18054 | purified 12-hLO, xylenol orange hydroperoxide absorbance | Potency, µM (highest dose often 57.1 µM), inactives show at the highest dose activity change, negative = inhibition, hits mostly inhibitors | 150,000 tested, 0.12% active; note: potency is the fitted concentration of half-maximal effect; nearly all actives have a fitted effect of over 55% in size
#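 Xylenol orange chromogenic assay: hydroperoxide from 12hLO oxidises Fe(II), giving red-shifted Fe(III)-XO absorbance. Conditions: 150 nM enzyme, 40 uM arachidonic acid, 25 mM Hepes pH 7.0, 0.01% Triton X-100, 30 min, room temperature.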
# PNC assembly inh = inhibitors of perinucleolar compartment assembly. PC3M PTB-GFP, PNC prevalence imaging, 16 h; hits give low values. activity change (PNC), negative = inhibition, % at 10 µM. 140,000 tested, 3.1% active. AID 2417;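 active = readout at or below -70, meaning at least 70% loss of cells showing the perinucleolar compartment, a nuclear body marking cancer cells; inconclusive = readout between -30 and a set limit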;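 note: plate controls were DMSO wells for no effect and camptothecin positive control wells for full effect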
#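 Read-out is percentage of cells bearing a perinucleolar compartment, from automated 20x imaging of fixed, Hoechst-stained PC3M PTB-GFP cells. Cells were seeded 4 h, then exposed 16 h to compound (23 nl of library stock) in duplicate plates.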
# * marks the source's active call; other numbers are inactive results; ? = inconclusive; . = no result shown; [ ] = remark or other dose. The full list was thinned out, with hits kept by preference. Unless noted, calls come from the whole dose curve; as a rule, active = well fitted curve in the direction sought with a large enough effect; inconclusive = small, poorly fitted or top-dose-only effect, or another doubt; inactive = no such curve, though single readings can be large; an effect the other way counts as inactive or inconclusive. Unless noted, % is set by controls: 0 for no effect and ±100 for the full control effect.
SMILES,ALOX15B inhib,IMPase Li inh,IMPase inh,12-hLO inh,PNC assembly inh
COc1ccc(C2Oc3ccccc3C3=C2C(c2cccs2)n2ncnc2N3)cc1 (stereo not given),17%,35%[38.3 µM],16,-21%,-112*
O=S(=O)(C[C@H](O)C(Cl)(Cl)Cl)NNc1ccccc1,-12%[11.4 µM],2%,.,-6%[11.4 µM],.
Cc1ccc(CNC(=O)CCCn2c(=O)c3ccccc3n(Cc3ccccc3C)c2=O)cc1,.,.,-5,.,.
CCc1c(C)nc2ncnn2c1N1CCC(C(=O)N2CCN(c3ccccc3)CC2)CC1,-14%,-3%[38.3 µM],0,3%,-88*
Clc1cccc(-c2cc3nc4c(c(N5CCOCC5)n3n2)CCCC4)c1,19%,23%[38.3 µM],5,7%,16
CC(C)(C)Nc1oc(-c2ccccc2)nc1-c1cccc2ccccc12,.,10%,.,-1%,.
c1ccc([C@H](CCN2CCCC2)c2ccccn2)cc1,-7%[11.4 µM],0%,.,1%[11.4 µM],.
CS(=O)(=O)N1CCC2(CC1)CN(C(c1ccccc1)c1ccccc1)C2,0%,11%,.,3%,.
COc1ccc(NC(=O)c2cc(S(=O)(=O)NCC3COc4ccccc4O3)ccc2F)cc1 (stereo not given),.,14%,2,-6%,16
CC(C)(C)OC(=O)NCCCCC1=CC2=CC(=O)C(C)(OC(=O)CCc3ccccc3)C(=O)C2=CO1 (stereo not given),.,15%,.,0%,.
Cc1c(Cl)cccc1NC(CC(=O)c1ccccc1)C(=O)O (stereo not given),.,-4%,.,-1%,-83*
Cc1ccc(NS(=O)(=O)N(C)C)cc1,.,-15%,-7,-3%,-100*
COc1ccc2c(c1)C(=O)[C@@H](OC(=O)NS(=O)(=O)c1ccc(C)cc1)[C@H](c1ccc(OC)c(Br)c1)O2,.,12%,.,.,.
Cc1nn(C)cc1CNC(=O)/C=C/c1cnn(C)c1,.,-5%,.,1%,-109*
Cc1ccc(C(=O)C2=C(O)C(=O)N(Cc3ccccc3)C2c2cccnc2)o1 (stereo not given),-1%,10µM*,?,-7%,?
Cn1c(Cc2csc(N)n2)nnc1SCC(=O)NC1CCCCC1,-7%,6%[38.3 µM],-8,-4%,?
O=C1/C(=C/c2ccc(C(=O)O)cc2)CCC/C1=C\c1ccc(C(=O)O)cc1,.,-4%,.,-4%,-93*
CSc1nncc(/C(C)=N\Nc2cccc(C)c2)n1,3.2µM*,0%[38.3 µM],7,-13%,30
CCOC(=O)CSc1nc2c(c(=O)[nH]c(=O)n2C)n1CCCc1ccccc1,4%,5%[38.3 µM],10,-7%,-108*
COc1cccc(C(=O)N2CCC(C(=O)Nc3cccc(Cl)c3)CC2)c1,.,.,-11,.,.
CCCc1cc(=O)[nH]c(SCC(=O)N(C)CC(=O)Nc2ccc(C)cc2)n1,7%,-4%[38.3 µM],7,0%,-115*
COCCOC(=O)c1c(C)oc2ccc(OC(=O)c3cccs3)cc12,9%,-13%[38.3 µM],-11,2%,-139*
CCOc1ccc(N2C(=O)CC(NCCNc3ccc([N+](=O)[O-])cn3)C2=O)cc1 (stereo not given),.,6%,.,.,.
COc1ccccc1-c1nccc(Nc2ccc(F)cc2)n1,17%,-5%,.,.,.
Cc1ccc(N2C(=O)/C(=C\c3ccco3)SC2=S)cc1,?,-7%[38.3 µM],3,7.9µM*,31
SMILES,ALOX15B inhib,IMPase Li inh,IMPase inh,12-hLO inh,PNC assembly inh
Cc1ccccc1OCC1Cn2c(nc3c2c(=O)[nH]c(=O)n3C)O1 (stereo not given),3%,-5%[38.3 µM],-7,1%,22
O=C(Cn1cnc2c(cnn2-c2ccc(F)cc2)c1=O)NCc1ccco1,1%,-13%[38.3 µM],-3,3%,15
CCOc1ccccc1C(=O)Nc1c(NC)c2ccccc2oc1=O,.,.,-6,.,.
O=C(O)c1ccccc1Nc1ccc([N+](=O)[O-])cc1,.,-1%,.,-5%,-87*
CC(C)CC(NC(=O)C1CCCN1C(=O)OC(C)(C)C)C(=O)NCC(N)=O (stereo not given),-4%,23%[38.3 µM],2,5%,?
O=C(Nc1ccc2c(c1)OCO2)C1CCCN1C(=O)OCc1ccccc1 (stereo not given),2%,11%[38.3 µM],3,-6%,-127*
COC(=O)c1ccc2nc(C)cc(Nc3ccc(N(C)C)cc3)c2c1,.,13%,.,-1%,-119*
Cc1csc(/C(=N\O)c2csc(C)n2)n1,3%,2%[38.3 µM],-5,-6%,-100*
O=C(CC(SCc1ccco1)c1ccc(O)cc1)c1cccs1 (stereo not given),-15%,9%[38.3 µM],3,-25%,49
Cc1cccc(C(=O)Nc2scc(CC(C)C)c2C(=O)O)c1,.,5%,.,-1%,-98*
NC(N)=N/N=C/c1cc([N+](=O)[O-])ccc1O,.,9%,1,-7%,-115*
CCCCNS(=O)(=O)c1ccc2nc(-c3cccnc3)cc(C(=O)NCCCOC)c2c1,.,1%,.,.,.
CCCc1nc(S(=O)(=O)Cc2ccc(Cl)cc2Cl)n[nH]1,-3%,.,10,-3%,-116*
Cc1c(NC(=O)C(C)OC(=O)c2sc3ccccc3c2Cl)c(=O)n(-c2ccccc2)n1C (stereo not given),.,-28%,.,-2%,-116*
N#Cc1c(N)c(C(=O)c2ccccc2)n2c1CCCC2,-3%,0%,7,-1%,11
COC(=O)C(/C=N/OCc1ccc([N+](=O)[O-])cc1)NC(=O)c1cccc(Cl)c1 (stereo not given),-5%,29%[38.3 µM],-3,-11%,-98*
O=C(Nc1ccccc1N1CCCC1)c1ccc(Br)o1,-2%,44%[38.3 µM],15,1%,10
C[C@@H]1O[C@@H](O)[C@@H](O)[C@H](O)[C@H]1O,-2%[11.4 µM],-4%,.,-2%[11.4 µM],.
COc1cc(N=C2C(=O)N3CCCc4cccc2c43)cc(OC)c1,.,5%,.,0%,-104*
CCCCOC(=O)c1cccc(NC(=O)c2cc3ccccc3o2)c1,.,.,1,.,.
O=C(NCc1cccnc1)c1ccc(-c2ccc(Cl)cc2)o1,.,0%,.,.,.
CCCCc1ccc(NC(=S)Nc2ccc(Cl)c(S(=O)(=O)N(C)C)c2)cc1,.,2%,.,-7%,-119*
Cc1cc(C(=O)Nc2sc3c(c2C#N)CCC3)no1,-19%,21%[38.3 µM],5,-7%,-85*
N#Cc1ccc(NC(=O)COC(=O)C2Cc3ccccc3CN2C(=O)c2ccccc2)cc1 (stereo not given),.,12%,.,-1%,-98*
O=S(=O)(c1ccc(Br)cc1)N1CCN(S(=O)(=O)c2ccc(Br)cc2)CC1,-8%[11.4 µM],0%,.,-4%[11.4 µM],.
Cc1ccc(S(=O)(=O)N2c3ccccc3OCC2c2ccccc2)cc1 (stereo not given),.,14%,2,-1%,-100*
